Assay results as given in the supplement of paper PMC6555819.

What follows are sequences tested on VDR:RXRa (NR concentration 270 nM, RXRa partner concentration 90 nM) (assay: PBM binding z-score (relative to random genomic background probes); higher = stronger binding; sequences stand for … in GC…GCGATTGACAGCGTAGAATGAAGG).
Procedure: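 Protein-binding microarray (Agilent 4x180K custom design, double-stranded 60-nt probes: 5' GC cap, 34-nt variable region, 24-nt constant primer region; full probe sequence given). Purified or IVT nuclear receptor:RXRα heterodimers (3:1 NR:RXRα, mostly 270:90 nM) or homodimers were incubated for 1 h in PBS with 2% milk and no ligand, then detected with Alexa488 antibodies. Fluorescence from o1-orientation probes (~5 replicates averaged) was converted to z-scores against 500 random hg19 background probes. Variable regions are seed direct-repeat (DR0–DR5) sites, all their single-nucleotide variants and half-site ablations.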

Sequence	PBM binding z-score
ACAGACAGGTGATGCAGGTAACTCAGGCTATCAT	-0.283
TTACCAATGTGAGCTGAGGTCGTTGATCCAACTC	1.78
CGAACTAGGTCGTTGACAGGACAGTGAATAGTAA	0.71
CAGACTGGGGCAGAAAGGTTACCATACCATCCGG	1.44
TCATATAGGTAAAGATGAAAGTCGAACGATATGA	0.437
ATCTCTAGGTAAGACTGAGTTCAGTGAAGAACGC	2.75
TCGAGTAGGTTACCAATGAGGCATTCAGCTTTCT	-0.192
TCGAGTAGGTTAGGGGCATTCGGAATGGCGTCGA	0.55
CAATCTAGGTCAAGGTCAAAGTCGGTTTGTGCCA	4.97
CATCCAAGGTCAATGCTAGGTCAGTGAAAGCATT	4.82
CCTTATGGGTCACGAGGTTATAGCACGACGAGCG	4.4
GCGACTGGGCCAAAGCAGGTTACCATAAGGTTGG	-0.513
TAGCCTAGGTCGGATCGGGCCAGTATACGCTATA	-0.475
CCTGCTAGGTTAATGGTCAGCTAAAGCAGCTCGC	-0.293
CCTAGTTGGTCAGGAGGTCAAACACCGGATATGA	4.09
ATATGTAGGTTTAGGGTCATTCAGGTTGGTTCGC	5.54
ATATGTAGGTTAAGGGTCGTTCAGGTTGGTTCGC	3.88
TCTTGTAGACCAACAGGAGGTTAAGAAAGATCGA	0.492
CTCGAAAGATCGTGCTCAGGTGAGTATACCAAAC	-0.291
CCTTACGGGTCACTGACAGGTTGTAGCATTTGGA	3.34

Sequence	PBM binding z-score
TCGAGTTGGTCAAAGGTCACACACTCGAAATGCG	5.56
CCAGACAGGTGAGAAGGTATCTCAGCCTCGATTA	-0.224
GCTTACGGGTCAAAGGTTATATCATGAATAGAAT	5.71
TCATATAGGTAATCCAGGTGAAAGTCGGCATCTA	1.1
CCGACTGGGGCGGAAAGGTTACCATACCATCCGG	1.02
ACTCGCAGGACAAAGGTCAGAGCTACGCCAGTGA	2.77
CGTCCAAGGTCAGAGAGGGCAGTGAATGCCGAGT	6.5
CCTTGCAGGCCAGGGTCACTCAAGCATTTCGCTT	2.69
TCATATTGGTAAATGCTAGGTGAAAGTCCGATCT	0.687
TCGAGTAGGTTAGGGGCATTTAGAATGGCGTCGA	0.556
CGAAATAGGTCAGAACAGGACAGTGAAGGATGAT	1.71
CAGACAGGGTCAGCTAGGCCAGAGTAGGGACGGC	3.81
CCTAGCAGGCCAGGGTAACTCAAGCATTTCGCTT	-0.743
ACTTACGGGTCAACGAGGTTAGAGCACGCGTATA	7.15
TCTATTAGGTGAAGGGCAACCGACGAGTCCGTTT	0.783
CCTGCTAGGTCATGGTCAGCAAATCTACAGTATG	1.48
CCGACTGTGGCAAGGTTACCATAACGCACAGCCA	0.0735
TTACCAAGGTGTAAGGTCGTTGATGCACGCCTTG	1.08
AATACTGGGTCACTAGGCCAGAGTAGGTACGAAT	1.47
TTACCAAGGTGATCTGAGGTCGTTGATCCAACTC	4.13
